Results as given in PubChem BioAssay AID1117264 (The Scripps Research Institute Molecular Screening Center, 2014).
Screen size: about 89,000 compounds; about 440 (0.49%) were called active.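 How the source made its calls: active means inhibition above the mean inhibition across all screened compounds plus 3 SD (cut at about 11% in these data); inactive means the rest.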 Many of the other results were omitted from the sample, so actives are more common in it than they were.

Biological target: RNA-editing ligase 1, mitochondrial (Trypanosoma brucei brucei) (UniProt P86926)
Assay: TbREL1 RNA ligase inhibitors, primary screen, biochemical, FRET fluorescence (AID 1117264);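 further: 0% = plate median of test wells and 100% = NSC42067 control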
Settings: TbREL1 RNA ligation, at 9.66 µM, hits give high values

Sequence of RNA-editing ligase 1, mitochondrial (Trypanosoma brucei brucei) (P86926 whole entry, looked up): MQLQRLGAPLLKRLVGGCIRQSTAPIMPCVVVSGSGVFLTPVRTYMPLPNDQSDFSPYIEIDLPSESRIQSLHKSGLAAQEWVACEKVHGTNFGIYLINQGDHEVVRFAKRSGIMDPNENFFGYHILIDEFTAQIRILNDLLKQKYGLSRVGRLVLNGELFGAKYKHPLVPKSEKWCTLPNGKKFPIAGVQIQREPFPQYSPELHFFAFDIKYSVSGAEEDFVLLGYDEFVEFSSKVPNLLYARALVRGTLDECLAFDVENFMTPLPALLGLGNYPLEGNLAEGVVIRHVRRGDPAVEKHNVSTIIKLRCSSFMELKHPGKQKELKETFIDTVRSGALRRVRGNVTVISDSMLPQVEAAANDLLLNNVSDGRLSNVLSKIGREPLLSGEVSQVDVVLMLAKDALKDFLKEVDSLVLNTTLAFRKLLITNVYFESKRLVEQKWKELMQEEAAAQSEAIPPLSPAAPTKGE

inhibition, inactive:
COc1cc(S(=O)(=O)N2CCN(C(=O)C3CC3)CC2)ccc1NC(C)=O 4.21%
C[C@H](NC(=O)c1[nH]cnc1C(=O)Nc1nccs1)c1ccccc1 2.49%
COc1cccc(NC(=O)CCNS(=O)(=O)c2ccc3c(c2)oc(=O)n3C)c1 3.31%
Cc1nc2ccc(C(=O)N3CCN(C(=O)C(C)(C)C)CC3)cc2n1C1CCCC1 -0.3%
O=C(Nc1ccccc1N1CCN(C(=O)c2ccccc2)CC1)c1ccco1 -1.42%
Fc1cc(Br)ccc1NC(=S)Nc1cccnc1 -1.64%
O=C1CC(N2CCN(C(c3ccccc3)c3ccccc3)CC2)C(=O)N1 (stereo not drawn) 4.81%
COc1ccc(N2C(=O)c3ccccc3NC2c2ccc(OC)c(CN3CCOCC3)c2)cc1 (stereo not drawn) 0.23%
Cc1c(CCC(=O)N[C@@H](CC(C)C)C(=O)O)c(=O)oc2c(C)c3oc4c(c3cc12)CCCC4 0.56%
O=C1NC[C@H](Cc2ccc(O)cc2)N(C[C@H]2CCCN2C[C@H](Cc2ccccc2)N2C[C@H](Cc3ccccc3)N(CCc3ccccc3)C(=O)C2=O)C1=O -1.45%
O=S1(=O)CC(N2CCN(CCO)CC2)CN1Cc1cn(Cc2cccc(Cl)c2)nn1 (stereo not drawn) 0.87%
O=C(Nc1ccc(N2CCN(C(=O)c3ccccc3)CC2)c(Cl)c1)c1ncn[nH]1 -4.97%
COc1cc(-c2nnc(NC(=O)C3=COCCO3)o2)cc(OC)c1OC 1.27%
CN(CC(=O)Nc1ccccc1[N+](=O)[O-])Cc1ccc(Br)cc1 1.93%
O=C(OCC(=O)N1CCCC1)c1ccc(Cl)nc1 4.11%
CCOc1ccc(NC(=O)CCCCCN2C(=O)[C@@H]3Cc4ccccc4CN3C2=O)cc1 -0.69%
COc1ccccc1-n1cnc2cc(NS(=O)(=O)c3ccccc3)ccc21 0.63%
COc1ccc(NC(=O)CN(C)C(=O)CNC(=O)C2CCCCC2)cc1 -1.04%
COC(=O)[C@@]12CCCCC3=C1N(CCC3)C(=O)[C@H]2CC(=O)NCc1cccc2ccccc12 -3.03%
COC(=O)C1CN(CCc2ccccc2)CCS(=O)(=O)N1Cc1cccc(Cl)c1 (stereo not drawn) 1.04%
Cc1c(S(=O)(=O)NC(C)c2ccccc2)c(=O)n(C)c(=O)n1C (stereo not drawn) 0.77%
CC1(C)Cc2c(sc(NC(=O)C(=O)N3CCOCC3)c2C#N)CO1 -1.21%
O=C(COC(=O)/C=C/c1ccc2c(c1)OCO2)NC1CCS(=O)(=O)C1 (stereo not drawn) -1.84%
CCCC[C@@H]1CN=C(N)N1CCCC 8.04%
Cc1ccc(Nc2nc(N)nc(CN3CCN(Cc4ccccc4)CC3)n2)cc1Cl -4.51%
Cc1cc(C)nc(NC(=S)N2CCN(c3ccc(C(F)(F)F)cn3)CC2)c1 -3.25%
C[C@H](NC(=O)c1ccccc1Cl)C(=O)OCC(=O)N1CCN(c2ccccc2)CC1 -4.27%
Cc1ccc(-n2c(SCC(=O)Nc3cccc4ccccc34)nnc2-c2ccccn2)cc1 2.33%
CN(CC(=O)Nc1c(Cl)cccc1Cl)C(=O)c1ccncc1 -0.71%
CCNc1nc(Oc2ccc(C(=O)OC)cc2)nc(N2CCOCC2)n1 3.37%
N#Cc1ccc(C2N=C(c3ccccc3)NO2)cc1 (stereo not drawn) 9.48%
Nc1nonc1-n1nnc(C(=O)N/N=C/C2CCCCC2)c1-c1ccccc1 2.56%
O=C(CCNC(=O)Cn1ccc2ccccc2c1=O)NCCC1=CCCCC1 -2.59%
O=C(N/N=C/c1cccc([N+](=O)[O-])c1)c1ccncc1 7.99%
Cc1ccccc1N1CCN(C(=O)c2cccnc2)CC1 -0.77%
CCOC(=O)C1=C(CC)Nc2ccccc2N=C1N 3.99%
CCOC(=O)C1C(c2ccc(O)cc2)NC(=O)NC1(O)C(F)(F)F (stereo not drawn) -0.27%
CCCOc1cccc(C(=O)Nc2ccccc2C(=O)N2CCN(C)CC2)c1 0.64%
O=C(NCc1ccccc1)C1CCN(C(=O)Cc2ccccc2)CC1 0.8%
Cc1ccc(NS(=O)(=O)c2ccc(C(C)C)cc2)cc1S(=O)(=O)N1CCOCC1 -0.97%
O=C(CCCCCN1C(=O)C2C3C=CC(C3)C2C1=O)Nc1ccccn1 (stereo not drawn) -1.93%
O=C(Nc1ccon1)c1nc[nH]c1C(=O)NCc1ccccc1 5.43%
CN1CCC(=NNC(=O)c2ccc(N(Cc3ccc(Cl)cc3)S(C)(=O)=O)cc2)CC1 0.47%
Cc1ccc(C(=O)NCC(=O)NCc2cc(=O)n(C)c(=O)n2C)cc1 1.66%
CCOC(=O)C1CCN(c2c(Nc3cc(C)cc(C)c3)c(=O)c2=O)CC1 -4.56%
COc1ccc(S(=O)(=O)N2CCOCC2)cc1NC(=O)CC1CC2CCC1C2 (stereo not drawn) -2.41%
CCC(C)NCC(=O)Nc1ccc([N+](=O)[O-])cc1C(=O)Nc1ccccc1F (stereo not drawn) 1.57%
CCNC(=O)N1CCCC(C(=O)c2ccc(-c3ccccc3)cc2)C1 (stereo not drawn) -3.04%
O=C(NCC(c1ccco1)N1CCc2ccccc21)c1cccc(F)c1 (stereo not drawn) -8.09%
CCOc1ccc(-n2cnnn2)cc1S(=O)(=O)N1CCC(C)CC1C (stereo not drawn) -0.48%
COC(=O)c1cc(S(=O)(=O)N2CCN(C(=O)C3CCCO3)CC2)cn1C (stereo not drawn) 0.88%
O=C(CSc1nc(O)c(Cc2ccccc2)c(=O)[nH]1)Nc1nc2c(s1)CCCC2 -3.09%
O=C(Nc1cccnc1)c1cccc(S(=O)(=O)N2CCCC2)c1 3.63%
CCc1ccc(N(CC(=O)NCc2cccnc2)S(=O)(=O)c2ccccc2)cc1 -1.98%
O=C(CSc1nnc(COc2ccccc2)n1Cc1ccco1)c1ccc2ccccc2c1 2.5%

inhibition, active:
COC(=O)C1=C(C)N(Cc2cccc(C(F)(F)F)c2)C(=NCc2cccc(C(F)(F)F)c2)NC1c1ccccc1C(F)(F)F (stereo not drawn) 17.6%
O=C(Nc1nc(-c2ccco2)c(-c2ccco2)s1)c1ccco1 51.5%
COc1c(O)cc2oc(-c3ccc(O)c(O)c3)cc(=O)c2c1O 29.5%
